Data as given in the supplement of paper PMC6135742.
Counter-ions that a name gives are not always drawn. ± gives the standard deviation of the averaged measurements. Whole data set: some 2,600 compounds, median “MBP+ mature oligodendrocyte number relative to DMSO vehicle control” near -0.34, cut for the highest 2% near 13. Only a selection was taken, and the highest values are over-represented in it overall.

These compounds were tested on jimpy (Plp1 jimpy) mouse iPSC-derived oligodendrocyte progenitor cells (assay: MBP+ mature oligodendrocyte number relative to DMSO vehicle control (SDs above negative control mean); higher = more surviving jimpy oligodendrocytes (rescue)). Settings: 10 µM; 3 days.
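Also: 10 µM single dose with 3-day oligodendrocyte differentiation.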

| Structure (SMILES) | MBP+ mature oligodendrocyte number |
| --- | --- |
| CC(C)C[C@H](NP(=O)(O)O[C@H]1O[C@H](C)[C@@H](O)[C@H](O)[C@@H]1O)C(=O)N[C@@H](Cc1c[nH]c2ccccc12)C(=O)O [Phosphoramidon disodium] | -0.211 |
| CN(N=O)C(=O)NC1C(O)OC(CO)C(O)C1O (centres undefined) [Streptozotocin (STZ)] | 0.109 |
| CN(C)C1CCN(C(=O)c2ccc(NC(=O)Nc3ccc(-c4nc(N5CCOCC5)nc(N5CCOCC5)n4)cc3)cc2)CC1 | < -6.01 |
| CC(C)(N)c1ncc(-c2ccc(OC(F)(F)F)cc2)[nH]1 | -1.43 |
| O=C(NC(NC(=S)Nc1ccc(F)c([N+](=O)[O-])c1)C(Cl)(Cl)Cl)C(c1ccccc1)c1ccccc1 (centres undefined) | -5.76 |
| CCN(CC)Cc1ccc(C(=O)N(CCc2ccccc2OC)[C@@H]2CCNC2)cc1 | -3.89 |
| CCCC(CCC)C(=O)O [Divalproex Sodium] | 2.05 |
| CCCC(CCC)C(=O)O[C@H]1C[C@H]2CC[C@@H](C1)[N+]2(C)C [Anisotropine methyl bromide] | 32.5 |
| CC(C)[N+]1(C)[C@@H]2CC[C@H]1C[C@@H](OC(=O)C(CO)c1ccccc1)C2 (some centres undefined) [Ipratropium bromide] | -0.439 |
| CC(C)[N+]1(C)[C@@H]2CC[C@H]1C[C@@H](OC(=O)C(CO)c1ccccc1)C2 (some centres undefined) [Ipratropium Bromide] | 0.883 |
| CCCC(CCC)C(=O)O [Valproic acid sodium salt (Sodium valproate)] | 0.72 |
| CCCC(CCC)C(=O)O [Valproic acid sodium] | 0.147 |
| Nc1cc(C(F)(F)F)c(-c2cc(N3CCOCC3)nc(N3CCOCC3)n2)cn1 [BKM120 (NVP-BKM120, Buparlisib)] | -4.7 |
| Clc1ccc(N2CCN(Cc3cc4ccccn4n3)CC2)cc1 | 0.61 |
| CCCCS(=N)(=O)CCC(N)C(=O)O (racemic) [DL-Buthionine-[S,R]-sulfoximine] | -0.472 |
| COc1ccc(CCN(C)CCCC(C#N)(c2ccc(OC)c(OC)c2)C(C)C)cc1OC (racemic) [(±)-Verapamil hydrochloride] | -2.6 |
| C/C(O)=C(\C#N)C(=O)Nc1ccc(C(F)(F)F)cc1 [Teriflunomide] | 0.913 |
| CC(C)C[C@H](C(=O)O)c1cc(-c2ccc(C(F)(F)F)cc2)cc(-c2ccc(C(F)(F)F)cc2)c1 | 25.5 |
| CC(C(=O)O)c1ccc(-c2ccccc2)c(F)c1 (centres undefined) [Flurbiprofen] | -0.0169 |
| C=CC(=O)N1CCC[C@@H](n2nc(-c3ccc(Oc4ccccc4)cc3)c3c(N)ncnc32)C1 | 0.104 |
| Cc1ccc(C(=O)N(CCCN)[C@@H](c2oc3cc(Cl)ccc3c(=O)c2Cc2ccccc2)C(C)C)cc1 | < -4.81 |
| Cc1nn(-c2ccccc2)c(C)c1C=NN1CCN(Cc2ccccc2)CC1 | 14.2 ± 1.6 |
| c1ccc(CN2CCC3(CCCc4ccccc43)CC2)cc1 [L-687,384 hydrochloride] | 0.735 |
| Cc1cccc(CN2CCN(C(c3ccccc3)c3ccc(Cl)cc3)CC2)c1 (centres undefined) [Meclizine 2HCl] | -4.88 |
| Nc1n[n+]([O-])c2ccccc2[n+]1[O-] [Tirapazamine] | -2.44 |

| Structure (SMILES) | MBP+ mature oligodendrocyte number |
| --- | --- |
| O=c1sn(-c2cccc3ccccc23)c(=O)n1Cc1ccccc1 [Tideglusib] | -0.769 |
| NNC(=O)CSc1nc2scc(-c3ccccc3)c2c(=O)n1-c1ccccc1 | -0.637 |
| OC(CCN1CCCCC1)(c1ccccc1)C1CC2C=CC1C2 (centres undefined) [Biperiden hydrochloride] | 2.59 |
| OC(CCN1CCCCC1)(c1ccccc1)C1CC2C=CC1C2 (centres undefined) [Biperiden HCl] | 13.7 |
| OC(CCN1CCCCC1)(c1ccccc1)C1CCCCC1 (centres undefined) [Trihexyphenidyl hydrochloride] | -0.104 |
| O=c1cc(-c2cccc3c2Sc2ccccc2S3)oc(N2CCOCC2)c1 | -3.99 |
| C[N+]1(C)CCC(=C(c2ccccc2)c2ccccc2)CC1 [Diphemanil Methylsulfate] | 19.2 |
| C[N+]1(C)CCC(OC(=O)C(c2ccccc2)c2ccccc2)CC1 [4-DAMP methiodide] | 2.86 |
| C[N+]1(C)CCC(OC(=O)C(c2ccccc2)c2ccccc2)CC1 | 0.467 |
| O=C(O)c1ccccc1 [Benzoic Acid] | 0.66 |
| C=C1CC[C@H](O)C/C1=C/C=C1\CCC[C@]2(C)[C@@H]([C@H](C)CCCC(C)C)CC[C@@H]12 [Vitamin D3] | 5.56 |
| C=C1CC[C@H](O)C/C1=C/C=C1\CCC[C@]2(C)[C@@H]([C@H](C)/C=C/[C@H](C)C(C)C)CC[C@@H]12 [Vitamin D2] | 21.5 |
| C=C1/C(=C\C=C2/CCC[C@]3(C)[C@@H]([C@H](C)/C=C/[C@H](C)C(C)C)CC[C@@H]23)C[C@@H](O)C[C@@H]1O [Doxercalciferol] | 8.14 |
| CCCCCCCCCCCCCCSCC(=O)O [Tetradecylthioacetic acid] | 0.00298 |
| CCCCC(F)(F)[C@@]1(O)CC[C@H]2[C@@H](CC(=O)[C@@H]2CCCCCCC(=O)O)O1 [Lubiprostone] | 25.2 |
| CCCCC[C@H](O)/C=C/[C@H]1[C@H](O)CC(=O)[C@@H]1CCCCCCC(=O)O [Alprostadil] | 0.793 |
| Cc1cnc(-c2cc(N3CCN(C(=O)CCS(C)(=O)=O)CC3)ncc2Cl)c(C)c1 | 0.184 |
| C[C@@H](CN1CCC(Cc2ccccc2)CC1)[C@@H](O)c1ccc(O)cc1 [Ro 25-6981 hydrochloride] | 14.6 |
| CC(C)(C)c1ccc(C(O)CCCN2CCC(C(O)(c3ccccc3)c3ccccc3)CC2)cc1 (centres undefined) [Terfenadine] | < -3.85 |
| C[C@H](N[C@@H](CCc1ccccc1)C(=O)O)C(=O)N1CCC[C@H]1C(=O)O [Enalaprilat dihydrate] | 0.574 |
| CC(C(O)c1ccc(O)cc1)N1CCC(Cc2ccccc2)CC1 (centres undefined) [Ifenprodil tartrate] | 8.03 |
| CC(C(O)c1ccc(O)cc1)N1CCC(Cc2ccccc2)CC1 (centres undefined) [Ifenprodil Tartrate] | 20.3 |
| CC(NCCc1ccc(O)cc1)C(O)c1ccc(O)cc1 (centres undefined) [Ritodrine HCl] | -0.164 |
| CC(C)(C(=O)O)c1ccc(C(O)CCCN2CCC(C(O)(c3ccccc3)c3ccccc3)CC2)cc1 (centres undefined) [Fexofenadine hydrochloride] | 0.659 |
| CC(NCCc1ccc(O)cc1)C(O)c1ccc(O)cc1 (centres undefined) [Ritodrine hydrochloride] | 1.15 |

| Structure (SMILES) | MBP+ mature oligodendrocyte number |
| --- | --- |
| C[C@H](N[C@@H](CCc1ccccc1)C(=O)O)C(=O)N1CCC[C@H]1C(=O)O [Enalaprilat Dihydrate] | -0.467 |
| CC(C)(C(=O)O)c1ccc(C(O)CCCN2CCC(C(O)(c3ccccc3)c3ccccc3)CC2)cc1 (centres undefined) [Fexofenadine HCl] | 1.53 |
| CC(=Cc1ccc(C(=O)O)cc1)c1ccc2c(c1)C(C)(C)CCC2(C)C | 0.539 |
| O=C(/C=C/c1ccc(CN(CCO)CCc2c[nH]c3ccccc23)cc1)NO [LAQ824 (Dacinostat)] | < -6.7 |
| CC(C)(C)[N+]([O-])=Cc1ccc(S(=O)(=O)O)cc1S(=O)(=O)O | 2.35 |
| CC(C)c1cc(-c2ccc(F)c3ccccc23)nc(N)n1 | 6.85 |
| Nc1ccc2ncnc(NCCc3ccc(Oc4ccccc4)cc3)c2c1 | < -6.35 |
| N#C/C(=C1/SC[C@@H](c2ccc(Cl)cc2Cl)S1)n1ccnc1 [Luliconazole] | 19.8 |
| C[C@]12CCC(=O)C=C1CC[C@@H]1[C@@H]2CC[C@@]2(C)[C@H]1CC[C@]2(O)C(=O)CO [Cortexolone] | 0.431 |
| CC(=O)O[C@]1(C(C)=O)CC[C@H]2[C@@H]3C[C@H](C)C4=CC(=O)CC[C@]4(C)[C@H]3CC[C@@]21C [Medroxyprogesterone acetate] | 16.5 |
| CC(=O)O[C@]1(C(C)=O)CC[C@H]2[C@@H]3C[C@H](C)C4=CC(=O)C=C[C@]4(C)[C@@]3(F)[C@@H](O)C[C@@]21C [Fluorometholone Acetate] | 10.3 |
| CC(=O)OCC(=O)[C@@]1(O)CC[C@H]2[C@@H]3CCC4=CC(=O)CC[C@]4(C)[C@H]3C(=O)C[C@@]21C [Cortisone acetate] | -0.164 |
| CC(=O)O[C@]1(C(C)=O)CC[C@H]2[C@@H]3C=C(Cl)C4=CC(=O)[C@@H]5C[C@@H]5[C@]4(C)[C@H]3CC[C@@]21C [Cyproterone acetate] | 3.38 |
| CC(=O)OCC(=O)[C@@]1(O)CC[C@H]2[C@@H]3CCC4=CC(=O)CC[C@]4(C)[C@H]3C(=O)C[C@@]21C [Cortisone 21-acetate] | -0.825 |
| CC(=O)O[C@]1(C(C)=O)CC[C@H]2[C@@H]3C=C(Cl)C4=CC(=O)[C@@H]5C[C@@H]5[C@]4(C)[C@H]3CC[C@@]21C [Cyproterone Acetate] | 21.5 |
| CC(=O)S[C@@H]1CC2=CC(=O)CC[C@]2(C)[C@H]2CC[C@@]3(C)[C@@H](CC[C@@]34CCC(=O)O4)[C@H]12 [Spironolactone] | 1.84 ± 1.7 |
| CC(=O)O[C@]1(C(C)=O)CC[C@H]2[C@@H]3C=C(C)C4=CC(=O)CC[C@]4(C)[C@H]3CC[C@@]21C [Megestrol Acetate] | 15.4 |
| CC(C)CCN1c2nc(Nc3cc(F)c(O)c(F)c3)ncc2N(C)C(=O)C1C (centres undefined) | < -6.01 |
| O=C(O)CP(=O)(O)O [Phosphonoacetic acid] | -0.64 |
| O=C(O)c1cc(=O)c2c(Cl)cc(Cl)cc2[nH]1 [5,7-Dichlorokynurenic acid] | -0.544 |
| COC(=O)C1=CO[C@@H](O)[C@@H]2C(CO)=CC[C@H]12 [Genipin] | 3.27 ± 0.9 |
| C=CC(=O)Nc1cccc(Nc2nc(Nc3ccc(Oc4ccnc(C(=O)NC)c4)cc3)ncc2F)c1 | -6.27 |
| CN1CCN(C(=O)c2cc3cc(Cl)ccc3[nH]2)CC1 | 1.14 |
| N[C@@H](CC(=O)N1CCn2c(nnc2C(F)(F)F)C1)Cc1cc(F)c(F)cc1F [Sitagliptin phosphate monohydrate] | 0.184 |
